Rows were chosen to be rich in hits. Some 4.8% of all compounds tested hit in one or more screens of this group.
SKKanGAS inh – S. pyogenes SKKanGAS growth inhibitors in kanamycin, primary screen, streptokinase expression inhibitor project, SKKanGAS strain, BacTiter-Glo luminescence. 6 h. inhibition, % at 7.5 µM. 300,000 tested, 1.3% active. AID 1662, 2009;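 active means mean replicate score, as percent of positive control median, at least 50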;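 further: strain carries kanamycin resistance gene driven by streptokinase promoter and grows in 40 µg/ml kanamycin; loss of luminescence reflects streptokinase promoter inhibition or plain growth inhibition; 0% = median of DMSO wells and 100% = positive control at its reference dose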
PfHsp90 set2 – growth inhibition of PfHsp90-expressing yeast, primary screen, antimalarial PfHsp90 inhibitor project, S. cerevisiae, BacTiter-Glo luminescence, single point, set 2 | inhibition, % at 9.4 µM | 310,000 tested, 0.32% active | BacTiter-Glo ATP, 48 h; yeast lacking PDR1 and PDR3 efflux regulators;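 active means every replicate shows inhibition above about 80%, whatever the replicate mean, limit read from the data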;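 further: 0% = DMSO neutral controls and 100% = 20 µM radicicol positive controls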
TIM10 inh – growth inhibitors of isogenic TIM10 control yeast, primary screen, counter-screen for tim10-1 yeast inhibitor project, luminescence, uHTS; S. cerevisiae TIM10 strain growth, BacTiter-Glo luminescence, 24 h; inhibition, % at 10 µM; 330,000 tested, 1.4% active; AID 463195, 2010;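 active means inhibition of 40% or more at the single tested concentration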;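 further: wild-type TIM10 isogenic control strain grown at permissive 25 °C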
NALP1 inh – NALP1 inflammasome inhibitors in reconstituted yeast, colorimetric, S. cerevisiae, triplicate retest; S. cerevisiae NALP1/ASC/caspase-1 growth, X-gal OD620, 72 h; inhibition, % at 10 µM; 280,000 tested, 0.61% active; AID 2071, 2009; in the data active means inhibition mostly above about 24%, no sharp cut-off; inactive means mostly below about 32%
tim10-1 inh – growth inhibitors of tim10-1 mutant yeast, primary screen, luminescence, uHTS. inhibition, % at 20 µM. S. cerevisiae tim10-1 ts strain growth, BacTiter-Glo, 24 h. AID 463190, 2010. 330,000 tested, 2.2% active;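 active means inhibition of at least 40%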;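 further: mutant grown at 25 °C; 0% = DMSO wells with yeast and 100% = wells holding no yeast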
tim23-1 inh – growth inhibitors of tim23-1 mutant yeast, primary screen, luminescence, uHTS; inhibition, % at 20 µM; S. cerevisiae tim23-1 growth, BacTiter-Glo luminescence, 24 h; 330,000 tested, 1.3% active; AID 463212, 2010;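 active means growth inhibition of the mutant yeast at or above 50%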;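 further: temperature-sensitive mutant grown at 25 °C; plate controls were DMSO-treated mutant yeast for no effect and medium wells lacking yeast for full effect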
tim23-1 conf – tim23-1 mutant yeast growth inhibitors, confirmation, luminescence, single concentration | S. cerevisiae tim23-1 growth, BacTiter-Glo luminescence, 24 h | AID 463218, 2010 | shares compounds with tim23-1 inh | 4,400 tested, 83% active | inhibition, % at 20 µM;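 active means inhibition above about 39% in either of two replicate wells at 20 µM, limit read from the data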;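 further: temperature-sensitive tim23-1 mutant grown at 25 °C; 0% = DMSO wells with yeast and 100% = medium wells without yeast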
* hit, by the source's call; · = no result shown; + = active, no number.

SMILES	SKKanGAS inh	PfHsp90 set2	TIM10 inh	NALP1 inh	tim10-1 inh	tim23-1 inh	tim23-1 conf
O=C(Cc1ccccc1Cl)Nc1ccc(S(=O)(=O)N2CCOCC2)cc1	-2	·	11	·	16	12	·
COc1ccc(/C=C2\SC(=Nc3ccccc3OC)NC2=O)cc1	29	-61	38	2	34	53*	60*
C=CCn1cccc(C(=O)Nc2ccc(OC)cc2)c1=O	4	-2	6	11	5	95*	19
Cc1ccc(S(=O)(=O)N2[C@@H](c3ccc(C(C)(C)C)cc3)C(C(=O)O)=CC[C@H]2c2cccc(Cl)c2)cc1	·	-6	20	·	19	53*	44*
CCc1sc(C(=O)Nc2ccc3c(c2)OCO3)cc1C	·	-8	4	·	-17	55*	46*
Cc1cc(=O)[nH]c(SCC(=O)NCc2ccco2)n1	-2	8	5	7	16	22	·
CCCCOc1ccc2ccccc2c1C=O	9	2	29	22	27	45	·
Cc1ccnc(NC(=O)c2ccc3c(c2)C(=O)N(CC(C)C)C3=O)c1	10	13	33	-2	19	63*	57*
O=C(Nc1ccc(F)c([N+](=O)[O-])c1)c1cccs1	-3	3	8	-10	-15	53*	49*
Cn1c(C=O)c(-c2ccc3cc[nH]c3c2)c2ccccc21	·	4	38	·	35	64*	55*
Cc1cc(=O)oc2c(C(=O)/C=C/c3ccccc3)c(O)ccc12	4	31	-7	2	27	13	·
CCn1c(COc2ccccc2C)nc2ccccc21	14	-5	17	29	16	25	·
COc1ccc(/C(N)=N/OC(=O)CN(C)S(=O)(=O)c2ccccc2)cc1	·	-28	-17	16	-9	-7	·
COc1ccc(/C=C(\C#N)C(=O)Nc2cccc(C)n2)cc1	0	-14	-15	18	1	5	·
COc1ccc(CN2CCN(C(=O)c3cccc4ccccc34)CC2)cc1Br	4	-12	4	-87	-7	50*	19
Cc1cccc(N=Nc2cnc(N)s2)c1	-5	8	22	2	28	52*	53*
COc1ccc(OC)c(S(=O)(=O)NC(C)c2ccc(-n3ccnc3)cc2)c1 (stereo unspecified)	·	-5	1	·	2	8	·
O=c1c2ccccc2nc(-c2ccc([N+](=O)[O-])cc2)n1O	2	8	30	1	37	52*	47*
COc1ccccc1[C@H]1C(c2cccc(C)c2)=NN(c2ccccc2)[C@@H]1CO	·	-30	0	·	20	51*	45*
Cc1ccc(S(=O)(=O)N2[C@@H](c3ccc(C(C)(C)C)cc3)C(C(=O)O)=CC[C@H]2c2ccc(Cl)c(Cl)c2)cc1	·	-25	33	·	-20	63*	-29
CCOc1ccc2c(c1)C(c1ccc(C)cc1)=NNC(c1ccc(OC)cc1)=N2	-4	-14	0	-18	-4	28	·
O=C(Nc1ccc(OC(F)F)cc1)c1cc(S(=O)(=O)N2CCOCC2)ccc1F	-13	7	10	4	17	21	·
Cc1ccc(Nc2nc(Cl)nc(NC(C)(C)C)n2)cc1	41	-17	14	18	32	50*	40*
COc1cc(OC)c(NC2c3ccccc3C(=O)N2c2cc(C)ccn2)cc1Cl (stereo unspecified)	-6	18	12	2	13	52*	42*
COc1ccc(Cc2[nH]n3c(=O)cc(C)nc3c2-c2ccccc2)cc1	4	11	-2	9	-3	5	·
SMILES	SKKanGAS inh	PfHsp90 set2	TIM10 inh	NALP1 inh	tim10-1 inh	tim23-1 inh	tim23-1 conf
COc1ccc(/C=C/c2nc3ccccc3c(=O)o2)cc1	14	27	22	23	29	28	·
O=C(NN=C1c2ccccc2-c2ccccc21)c1ccccc1	37	-30	34	·	19	50*	66*
COC(=O)c1ccc(NC(=S)NC(=O)c2cc(-c3ccccc3)nc3ccccc23)cc1	8	-1	16	-1	25	17	·
Cc1cc(=O)n2[nH]c(NCc3c(F)cccc3Cl)nc2n1	-1	-93	-10	12	22	6	·
CCc1sc(C(=O)Nc2nccs2)cc1C	59*	-4	6	12	25	54*	58*
NC(=S)N/N=C/c1coc2cc(Br)ccc2c1=O	32	-13	32	0	28	58*	58*
CC(C)(C)n1nc(Cc2cccc3ccccc23)c2c(N)ncnc21	13	-14	22	·	28	62*	62*
O=C(CCl)N1c2ccccc2SCC1c1ccccc1 (stereo unspecified)	-4	-4	29	14	0	54*	51*
COc1cccc(C(=O)Oc2cc3c4c(c2)C(C)=CC(C)(C)N4C(=O)C3=O)c1	18	-117	29	-6	28	63*	70*
CCCCCCNC(=O)CC(c1ccccc1)c1cc(Br)ccc1O (stereo unspecified)	28	-26	5	8	36	40	·
COc1ccc(C2CC(c3ccc(C(F)(F)F)cc3)=NN2c2ccc(S(N)(=O)=O)cc2)cc1 (stereo unspecified)	·	-27	30	·	32	51*	14
CN(C(=O)CSc1nnc2n1CCCCC2)C1(C#N)CCCCC1	·	30	-2	·	-14	-2	·
O=c1[nH]nc(-c2ccccc2)c2ccccc12	3	-5	-12	24	-8	-13	·
Nc1nonc1C(=O)N/N=C/c1ccc(-c2ccc(Cl)c(C(=O)O)c2)o1	8	-28	10	1	12	-7	·
Cc1cccc(-c2nnnn2-c2cccc(C)c2)c1	-1	-16	-14	0	4	8	·
O=C(c1ccccc1)c1ccc2ccccc2c1	·	-24	·	·	·	·	·
CC(C)(C)NC(=S)NC(C)(C)C	-4	5	0	8	18	17	·
COc1cccc(C2CC(c3cccs3)=NN2C(=O)CSc2nc3ccccc3s2)c1OC (stereo unspecified)	5	-9	12	10	31	25	·
COc1ccc(-c2cc(-c3ccc(F)cc3)nc(N3CCN(C)CC3)n2)cc1	13	10	31	·	29	55*	58*
N=C1/C(=C\c2coc3ccccc3c2=O)C(=O)N=C2SC(c3ccncc3)=NN12	21	-63	35	·	22	54*	6

Compound activity: PubChem, several laboratories
